PubChem BioAssay AID1159580 (chemical genetic matrix, 2015)
“And” between values parts separate entries of the source, which are not always exact repeats. Equal entries are not always repeated. The campaign covered roughly 5,500 compounds. About 2,000 (36%) were called active. Not shown: some 18% with an inconclusive outcome. Rule as the data show it: active = normalized growth mostly below about 0.91 (no sharp cut-off); inconclusive = no clear call, values can overlap the other calls; inactive = mostly above about 0.92. This is one part of the list.

Experiment: chemical genetic growth profiling, strain panel (AID 1159580);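 also: tested at 20 µM; growth read once vehicle control cultures reached saturation at 30 °C; 1 = growth at the plate median or of vehicle wells; lower values mean less growth of the strain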
Settings: S. cerevisiae deletion strains, growth OD

Measured: normalized growth

CC[C@@]1(C2O[C@@H](C3O[C@@](O)(CC)[C@H](C)C[C@@H]3C)C[C@@H]2C)CC[C@H]([C@]2(C)CCC3(C[C@H](O)[C@@H](C)[C@@H]([C@H](C)[C@@H](OC)[C@H](C)C(=O)O)O3)O2)O1 (stereo not given in full)
inactive: locus YAL013W, strain DEP1, stronger effect = lower value 0.998 | locus YAL021C, strain ccr4, stronger effect = lower value 0.924 | locus YAL030W, strain snc1, stronger effect = lower value 1.03 | locus YBL061C, strain skt5, stronger effect = lower value 1.04 | locus YBR009C, strain hhf1, stronger effect = lower value 1.02 | locus YBR021W, strain FUR4, stronger effect = lower value 1.05 | locus YBR023C, strain chs3, stronger effect = lower value 1.03 | locus YBR171W, strain sec66, stronger effect = lower value 0.974 | locus YBR229C, strain ROT2, stronger effect = lower value 1.03 | locus YBR231C, strain swc5, stronger effect = lower value 1.06 | locus YBR279W, strain paf1, stronger effect = lower value 1.03 | locus YCL011C, strain gbp2, stronger effect = lower value 0.991 | locus YCL016C, strain dcc1, stronger effect = lower value 1.02 | locus YCL029C, strain bik1, stronger effect = lower value 0.982 | locus YCL069W, strain vba3, stronger effect = lower value 0.998 | locus YCR088W, strain abp1, stronger effect = lower value 0.966 | locus YDL005C, strain med2, stronger effect = lower value 1.06 | locus YDL035C, strain GPR1, stronger effect = lower value 1.04 | locus YDL040C, strain nat1, stronger effect = lower value 1.03 | locus YDL074C, strain BRE1, stronger effect = lower value 0.994 | locus YDL101C, strain DUN1, stronger effect = lower value 0.99 | locus YDL134C, strain PPH21, stronger effect = lower value 1.05 | locus YDL185W, strain tfp1, stronger effect = lower value 0.96 | locus YDL192W, strain arf1, stronger effect = lower value 0.999 | locus YDR001C, strain nth1, stronger effect = lower value 0.972 | locus YDR069C, strain doa4, stronger effect = lower value 1.03 | locus YDR101C, strain arx1, stronger effect = lower value 1.01 | locus YDR159W, strain sac3, stronger effect = lower value 1.02 | locus YDR162C, strain NBP2, stronger effect = lower value 1.01 | locus YDR195W, strain ref2 1.04 | locus YDR297W, strain sur2, stronger effect = lower value 1.04 | locus YDR318W, strain mcm21, stronger effect = lower value 0.98 | locus YDR334W, strain swr1, stronger effect = lower value 0.987 | locus YDR335W, strain msn5, stronger effect = lower value 1.02 | locus YDR388W, stronger effect = lower value 1.01 | locus YDR392W, strain spt3, stronger effect = lower value 1.08 | locus YDR502C, strain sam2, stronger effect = lower value 0.983 | locus YEL003W, strain gim4, stronger effect = lower value 1 | locus YEL037C, strain rad23, stronger effect = lower value 1.01 | locus YEL061C, strain CIN8 (second series), stronger effect = lower value 1.01 | locus YEL061C, strain CIN8, stronger effect = lower value 0.99 | locus YER015W, strain faa2, stronger effect = lower value 1.01 | locus YER016W, strain bim1, stronger effect = lower value 1.01 | locus YER110C, stronger effect = lower value 1.01 | locus YER111C, strain swi4, stronger effect = lower value 1.04 | locus YER155C, strain BEM2 (second series), stronger effect = lower value 1.08 | locus YER155C, strain BEM2, stronger effect = lower value 0.999 | locus YER167W, strain BCK2, stronger effect = lower value 0.992 | locus YFR010W, strain ubp6, stronger effect = lower value 1.02 | locus YGL078C, strain dbp3, stronger effect = lower value 0.994 | locus YGL086W, strain mad1, stronger effect = lower value 1 | locus YGL167C, strain pmr1, stronger effect = lower value 1.05 | locus YGL173C, strain kem1, stronger effect = lower value 1.04 | locus YGL227W, strain vid30, stronger effect = lower value 1 | locus YGL240W, strain doc1, stronger effect = lower value 1.04 | locus YGL248W, strain PDE1, stronger effect = lower value 0.991 | locus YGL253W, strain hxk2, stronger effect = lower value 0.983 | locus YGR078C, strain PAC10, stronger effect = lower value 0.994 | locus YGR135W, strain pre9, stronger effect = lower value 0.971 | locus YGR252W, strain gcn5, stronger effect = lower value 0.976 | locus YHR013C, strain ard1, stronger effect = lower value 1.03 | locus YHR027C, strain rpn1, stronger effect = lower value 1.05 | locus YHR030C, strain SLT2, stronger effect = lower value 1.01 and 0.966 | locus YHR079C, strain IRE1 (second series), stronger effect = lower value 0.991 | locus YHR079C, strain IRE1, stronger effect = lower value 0.956 | locus YHR094C, strain hxt1, stronger effect = lower value 1.02 | locus YHR129C, strain ARP1, stronger effect = lower value 1 | locus YHR142W, strain chs7, stronger effect = lower value 0.966 | locus YHR200W, strain rpn10, stronger effect = lower value 0.986 | locus YIL066C, strain RNR3, stronger effect = lower value 1 | locus YIL073C, strain SPO22, stronger effect = lower value 0.915 | locus YIL125W, strain kgd1, stronger effect = lower value 0.993 | locus YIR030C, strain dcg1, stronger effect = lower value 1 | locus YJL092W, strain hpr5, stronger effect = lower value 0.973 | locus YJL095W, strain BCK1 (second series), stronger effect = lower value 1.04 | locus YJL095W, strain BCK1, stronger effect = lower value 0.972 and 0.975 | locus YJL115W, strain asf1, stronger effect = lower value 1.02 | locus YJL134W, strain LCB3, stronger effect = lower value 1.01 | locus YJL154C, strain vps35, stronger effect = lower value 0.963 | locus YJL164C, strain tpk1, stronger effect = lower value 0.993 | locus YJL166W, strain qcr8, stronger effect = lower value 1.04 | locus YJL168C, strain set2, stronger effect = lower value 1.03 | locus YJL187C, strain SWE1 (second series), stronger effect = lower value 0.98 | locus YJR043C, strain POL32, stronger effect = lower value 1.05 | locus YJR066W, strain TOR1, stronger effect = lower value 0.941 | locus YKL009W, strain mrt4, stronger effect = lower value 1 | locus YKL068W, stronger effect = lower value 0.998 | locus YKL085W, strain MDH1 (second series), stronger effect = lower value 0.942 | locus YKL085W, strain MDH1, stronger effect = lower value 0.942 | locus YKL160W, strain elf1, stronger effect = lower value 1.01 | locus YKL190W, strain CNB1, stronger effect = lower value 0.981 | locus YKR001C, strain vps1, stronger effect = lower value 1.03 | locus YKR026C, strain gcn3, stronger effect = lower value 0.979 | locus YKR091W, strain srl3, stronger effect = lower value 0.999 | locus YLL001W, strain dnm1, stronger effect = lower value 1.02 | locus YLL026W, stronger effect = lower value 1 | locus YLL041C, strain sdh2, stronger effect = lower value 1.01 | locus YLR027C, strain aat2, stronger effect = lower value 0.995 | locus YLR039C, strain RIC1, stronger effect = lower value 1.32 | locus YLR058C, strain SHM2, stronger effect = lower value 0.989 | locus YLR102C, strain apc9, stronger effect = lower value 1.02 | locus YLR113W, strain HOG1, stronger effect = lower value 0.947 | locus YLR221C, strain rsa3, stronger effect = lower value 0.988 | locus YLR258W, strain gsy2, stronger effect = lower value 1.03 | locus YLR262C, strain YPT6, stronger effect = lower value 1.07 | locus YLR268W, strain sec22, stronger effect = lower value 0.987 | locus YLR320W, strain mms22, stronger effect = lower value 1.02 | locus YLR330W, strain CHS5, stronger effect = lower value 0.994 | locus YLR342W, strain FKS1 (second series), stronger effect = lower value 1.05 | locus YLR342W, strain FKS1, stronger effect = lower value 1.01 | locus YLR357W, strain rsc2, stronger effect = lower value 1.01 | locus YLR370C, strain arc18, stronger effect = lower value 0.979 | locus YLR371W, strain rom2, stronger effect = lower value 1.01 | locus YLR384C, strain iki3, stronger effect = lower value 1.05 | locus YLR418C, strain cdc73, stronger effect = lower value 0.993 | locus YML016C, strain PPZ1, stronger effect = lower value 0.996 | locus YML032C, strain rad52, stronger effect = lower value 1.01 | locus YML120C, strain ndi1, stronger effect = lower value 1.01 | locus YML124C, strain tub3, stronger effect = lower value 1.01 | locus YMR058W, strain fet3, stronger effect = lower value 1.01 | locus YMR078C, strain ctf18, stronger effect = lower value 1.02 | locus YMR125W, strain sto1, stronger effect = lower value 0.982 | locus YMR129W, stronger effect = lower value 0.999 | locus YMR205C, strain PFK2, stronger effect = lower value 1.01 | locus YMR223W, strain ubp8, stronger effect = lower value 0.983 | locus YMR263W, strain SAP30, stronger effect = lower value 0.967 | locus YMR307W, strain GAS1, stronger effect = lower value 1.23 | locus YNL067W, strain RPL9B, stronger effect = lower value 0.959 | locus YNL071W, strain lat1, stronger effect = lower value 1.01 | locus YNL128W, strain TEP1, stronger effect = lower value 0.956 | locus YNL153C, strain GIM3, stronger effect = lower value 0.997 | locus YNL183C, strain NPR1, stronger effect = lower value 0.941 | locus YNL209W, strain ssb2, stronger effect = lower value 1.05 | locus YNL233W, strain BNI4, stronger effect = lower value 1 | locus YNL248C, strain rpa49, stronger effect = lower value 1.03 | locus YNL250W, strain rad50, stronger effect = lower value 0.998 | locus YNL271C, strain bni1, stronger effect = lower value 1.01 | locus YNL298W, strain CLA4, stronger effect = lower value 0.993 | locus YNL307C, strain MCK1, stronger effect = lower value 1.05 | locus YNL322C, strain KRE1 (second series), stronger effect = lower value 0.962 | locus YNL322C, strain KRE1, stronger effect = lower value 0.99 | locus YNR049C, strain mso1, stronger effect = lower value 0.985 | locus YNR052C, strain pop2, stronger effect = lower value 0.988 | locus YOL012C, strain htz1 1.01 | locus YOL147C, strain pex11, stronger effect = lower value 1.01 | locus YOR001W, strain rrp6, stronger effect = lower value 1.02 | locus YOR061W, strain CKA2, stronger effect = lower value 1 | locus YOR069W, strain VPS5, stronger effect = lower value 1 | locus YOR070C, strain gyp1, stronger effect = lower value 1.03 | locus YOR080W, strain dia2, stronger effect = lower value 1.03 | locus YOR083W, strain WHI5, stronger effect = lower value 1.01 | locus YOR136W, strain idh2, stronger effect = lower value 0.99 | locus YOR144C, strain elg1, stronger effect = lower value 1.01 | locus YOR184W, strain ser1, stronger effect = lower value 0.977 | locus YOR231W, strain MKK1, stronger effect = lower value 0.974 | locus YOR265W, strain rbl2, stronger effect = lower value 1.04 | locus YOR290C, strain snf2, stronger effect = lower value 0.978 | locus YOR316C, strain cot1, stronger effect = lower value 1.01 | locus YPL051W, strain arl3, stronger effect = lower value 1.01 | locus YPL055C, strain LGE1, stronger effect = lower value 1.01 | locus YPL078C, strain atp4, stronger effect = lower value 1.05 | locus YPL106C, strain sse1, stronger effect = lower value 1.08 | locus YPL240C, strain hsp82, stronger effect = lower value 1.04 | locus YPL241C, strain CIN2, stronger effect = lower value 1.01 | locus YPL256C, strain CLN2, stronger effect = lower value 0.993 | locus YPR119W, strain clb2, stronger effect = lower value 1.02 | locus YPR141C, strain kar3, stronger effect = lower value 0.993 | locus YPR163C, strain tif3, stronger effect = lower value 1.05 | locus YPR167C, strain met16, stronger effect = lower value 0.991 | strain wtn01, stronger effect = lower value 0.99
